Screens (PubChem BioAssay)
The list is not random: actives were taken first. Their share in the collection is about 8%.
MCF10A rereplic = induces DNA re-replication in MCF 10a normal breast cells. AID 624296. MCF 10A DNA re-replication, Hoechst nuclear intensity, 48 h. Potency, µM (highest dose often 46.1 µM), hits mostly activators. 350,000 compounds, 2.9% hits; further: nearly all actives have a fitted effect of over 50% in size
HT1080-NT tox = kills 2HG-producing HT-1080-NT fibrosarcoma cells; HT-1080-NT fibrosarcoma viability, CellTiter-Glo ATP luminescence, 48 h; Potency, µM (doses to about 46.1 µM), hits mostly cytotoxic; 360,000 compounds, 1.6% hits; AID 686970;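 further: NT is the 2HG producing partner of a matched IDH1 knockdown line; nearly all actives have a fitted effect of over 55% in size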
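HT-1080-NT fibrosarcoma cells (2HG-overproducing), 750 cells/well in RPMI with 5% FBS, dosed after 2 h and incubated 48 h at 37C. CellTiter-Glo luminescence normalized to DMSO and no-cell wells; concentration-response curves fitted and classed.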
KB-V1 cytotox = KB-V1 MDR subline cytotoxicity. AID 1347076. KB-V1 MDR cells viability, CellTiter-Glo, 72 h. 400,000 compounds, 3.4% hits. Potency, µM (titrated, usually from 46.1 µM), most hits filed as cytotoxic; further: nearly all actives have a fitted effect of over 60% in size
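Cytotoxicity via CellTiter-Glo luminescence after 72 h compound exposure at 37 degrees C. Cells: drug-selected KB-V1 line, DMEM phenol-red free plus 10% FBS. Compounds tested at multiple concentrations; normalized data fitted to concentration-effect curves.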
KB-3-1 tox = kills parental KB-3-1 adenocarcinoma cells; KB-3-1 viability, CellTiter-Glo ATP luminescence, 72 h; Potency, µM (highest dose often 46.1 µM), hits mostly cytotoxic; 400,000 compounds, 1.4% hits; further: nearly all actives have a fitted effect of over 60% in size
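KB-3-1 cells, DMEM (no phenol red) + 10% FBS; compound by pin transfer, 72 h, 37 °C. Readout: CellTiter-Glo luminescence after 10 min. Data normalized, curve-fitted.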
HT1080 IDH1KD tx = kills HT-1080 cells with IDH1 knockdown; HT-1080 IDH1 knockdown viability, ATP luminescence, 48 h; Potency, µM (doses to about 46.1 µM), most hits filed as cytotoxic; 360,000 compounds, 2% hits; AID 686971
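CellTiter-Glo luminescence after 48 h compound exposure at 37 degrees C of IDH1-knockdown HT-1080 cells in 5% FBS RPMI. %Activity scaled between DMSO wells and cell-free media wells, with curves fitted and assigned curve classes.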
SW480 rerep = inducers of DNA re-replication in SW480 colon cancer cells; Potency, µM (highest dose often 46.1 µM), actives largely listed as activators; SW480 DNA re-replication, Hoechst DNA content imaging, 48 h; 340,000 compounds, 1.8% hits; further: nearly all actives have a fitted effect of over 55% in size
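First, 250 cells per well were seeded. Next, compound or vehicle (23 nL) was pinned in, plates sat 48 hr at 37 C. Finally Hoechst was added for 40 min before fluorescence scanning.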
Hits are given with their value; n = inactive; u = inconclusive; x = no result given. The call rests on the fitted dose curve; in most records, active means well fitted curve in the direction sought with a large enough effect; inconclusive means small, poorly fitted or top-dose-only effect, or another doubt; inactive means no such curve, though single readings can be large; an effect the other way counts as inactive or inconclusive.

SMILES	MCF10A rereplic	HT1080-NT tox	KB-V1 cytotox	KB-3-1 tox	HT1080 IDH1KD tx	SW480 rerep
CCc1nc2nc(C)c(NS(=O)(=O)c3ccc(C)cc3)c(=O)n2[nH]1	x	x	n	n	x	x
CN1CCN(Cc2nc3ccccc3c(=O)n2Cc2nc(-c3ccc([N+](=O)[O-])cc3)cs2)CC1	u	21µM	u	u	21µM	u
O=C1C=CC(=O)N1Cc1ccncc1	n	n	n	n	n	n
COc1cc(NC(=O)CCC2CCCC2)cc(-n2cnnn2)c1	n	n	21µM	n	n	n
NC(=O)Cn1c(=O)n(-c2ccc(F)c(Cl)c2)c(=O)c2sc3ccccc3c21	x	x	n	n	x	x
O=C(c1ccc(CS(=O)c2ccccc2Cl)o1)N1CCOCC1 (centres undefined)	n	n	n	n	n	n
CCC(C(=O)NCCN1CCOCC1)n1nc(C)n2c(cc3sccc32)c1=O (centres undefined)	n	n	n	n	n	n
O=C(NCCCc1ccccc1)c1cnc2n(c1=O)CCS2	n	n	14.6µM	n	n	n
COc1cccc(C(=O)Nc2cc3c(cc2Cl)OCCCO3)c1	n	n	23µM	n	n	n
NC(N)=N/N=C/c1cccc(Cl)c1Cl	n	23µM	u	u	21µM	u
Cc1ccc(-c2csc3ncnc(Sc4nnnn4C4CC4)c23)cc1	x	x	n	u	x	x
CC1c2cc3c(cc2CCN1CC(=O)Nc1ccccc1)OCCCO3 (centres undefined)	n	n	u	u	n	n
CCN(CC(=O)NCc1ccc(F)cc1)C(=O)COc1ccc2ccccc2c1	n	n	15µM	n	n	n
COC(=O)[C@@]1(Cc2ccc(F)cc2)[C@H]2c3cc(C(=O)N(C)C)n(Cc4ccc(C)o4)c3C[C@H]2CN1C(=O)c1ccccc1	x	u	16µM	u	21µM	x
Cc1ccc(-n2nc3cc(C)c(N)cc3n2)cc1	18µM	n	n	n	n	u
COc1cc(SC)ccc1C(=O)NNC(=O)c1cc(C)oc1C	u	8.2µM	u	u	9.2µM	n
CC(C)(C)c1ccc(Oc2ccc(NC(=O)c3ccco3)cn2)cc1	u	18µM	u	n	7.3µM	n
c1ccc(CNc2ncnc3sc4c(c23)CCCC4)nc1	n	n	8.2µM	n	n	n
CCCCNC(=O)CSc1nc2ccc(N3CCOCC3)cc2c(=O)n1CCc1ccccc1	n	n	0.581µM	n	n	n
O=C(Nc1ccc(Cl)cn1)c1cnn2c1NC(=C1CC1)C=C2C(F)F	x	x	n	n	x	x
Cc1cccc(C(c2sc3nc(-c4ccco4)nn3c2O)N2CCOCC2)c1 (centres undefined)	x	x	u	n	x	x
COCC(=O)Nc1ccccc1NC(C)=O	n	n	n	n	n	n
CCOC(=O)C1CCN(Cc2cc(Cl)c3ccccc3c2O)CC1	18µM	u	n	n	26µM	u
O=C(Nc1cccc2ccccc12)c1cnn2c1NC(=C1CC1)C=C2C(F)F	x	x	n	n	x	x
O=C(NNc1ccc(F)cc1F)C1CCC1	n	u	n	n	4.6µM	u
SMILES	MCF10A rereplic	HT1080-NT tox	KB-V1 cytotox	KB-3-1 tox	HT1080 IDH1KD tx	SW480 rerep
Cc1ccc(Nc2nc(Cl)c(C=O)s2)cc1Cl	18µM	18µM	n	u	u	u
Fc1ccc(N2C(=S)SC(=Nc3ccccc3)C2=Nc2ccccc2)cc1	n	n	n	n	n	n
C#C[C@]1(O)CC[C@H]2[C@@H]3CCC4=CC(=O)CC[C@@H]4[C@H]3CC[C@@]21C	n	n	2.31µM	u	n	n
CNc1nc(NCc2ccc(C)cc2C)c2sccc2n1	x	u	u	n	u	x
CC1(C)CC(=O)c2cc(-c3nc(-c4ccccc4)cs3)c(=O)[nH]c2C1	x	x	n	n	x	x
Cc1ccc(-c2nnc(NC3CCCCC3)c3ccccc23)cc1S(=O)(=O)N1CCN(C)CC1	n	n	23.1µM	n	n	n
CCn1c(=O)c2cc(C(=O)Nc3cc(OC)c(OC)c(OC)c3)sc2c2ccccc21	x	x	u	n	x	x
